Pf Dd2 inh – Plasmodium falciparum Dd2 growth inhibition | P. falciparum Dd2 growth, SYBR Green, 72 h | Potency, µM (doses to about 28.9 µM), for inactives: at the top dose activity, negative = inhibition, most hits filed as inhibitors | hit rate 4.3% among 120,000 | AID 1347417; active = well fitted inhibition curve with a large enough effect;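 also: plate controls were DMSO vehicle for no effect and reference drug for full effect; nearly all actives have a fitted effect of over 65% in size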
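Infected erythrocytes (Dd2, 0.3% parasitemia, 2.5% hematocrit final) are added to compound in RPMI-1640/Albumax II medium, grown 72 h at 37C in low oxygen, then lysed with saponin/Triton-X containing SYBR Green and read by fluorescence.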
* hit, by the source's call; i = inactive; [ ] = dose if it differs, or a comment. Only a selection was taken, and hits are over-represented in it overall. Potency is read from the fitted curve at half-maximal effect.

SMILES | Pf Dd2 inh
COCc1cc(=O)n(CC(=O)Nc2ccccc2)c(N2CCOCC2)n1 | i
Cc1ccc(C(=O)N2C[C@@H](CO)[C@H](c3ccncc3)C2)cc1F | 7.9%
O=C(O)CO[C@@H]1COCC[C@H]1NC(=O)C1(CO)CC1 | 4.1%
Cc1nnc2n1CCC(N(C)C(=O)CCc1nc3ccccc3s1)CC2 (stereo unspecified) | -22.0%
Cc1noc([C@@H]2CN(C3CCN(Cc4ccccc4)CC3)C[C@H]2CO)n1 | -9.5%
NC(=O)[C@@H]1CCCN1CC[C@H]1CN(C(=O)NC2CCCCC2)CC[C@H]1CC(=O)O | 29.0%[44.1 µM]
COc1ccc(CN2CCCC(CNC(=O)NC(C)C)C2)cc1O (stereo unspecified) | -22.3%
CC(C)(C)N1CC(C(=O)NCCCc2ccc(Cl)cc2)CC1=O (stereo unspecified) | -16.9%
O=C(Nc1ccccc1)N[C@H]1C[C@H]2C(=O)NC[C@@H](CCC(=O)N3CCCCC3)N2C1 | i
CCc1ccc(C(=O)c2cnc3ccc(F)cc3c2S(=O)(=O)c2ccccc2)cc1 | 11.2µM*
COC1CCC12CCN(C(=O)c1ccoc1)CC2 (stereo unspecified) | 1.2%
O=C1CC(c2ccccc2)N(Cc2ccncc2)CCCN(CC2CCCCC2)CCN1 (stereo unspecified) | 3.16µM*
CCN(CC)S(=O)(=O)N(C)CC1CCCN(CCc2ccccc2OC)C1 (stereo unspecified) | 2.82µM*
O=C(Cc1ccccc1Cl)N1CCC(c2n[nH]c(=O)n2Cc2ccc(F)cc2)CC1 | -13.4%
Cc1nccc(-c2ccccc2)c1C(=O)N1CCCC[C@H](N(C)C)C1 | -6.0%
Cc1cc(C)cc(NC(=O)CN2C(=O)c3ccccc3Sc3ccc(C(=O)N4CCOCC4)cc32)c1 | 1.6%
CCCNC(=O)CCSc1nc(-c2ccc3c(c2)OCO3)cc(C(F)(F)F)n1 | 5.01µM*
Cc1ccc(NC(=O)Cn2nc(Cc3ccncc3)c3ccccc3c2=O)c(Cl)c1 | 5.7%
O=C(Cc1ccccc1F)N1CCC(Oc2ncccc2C(=O)N2CCCCC2)C1 (stereo unspecified) | -12.2%
Cc1ccc(CSc2nc3cccnc3n2Cc2ccc(C(=O)NC3CCCCC3)cc2)cc1 | -16.1%
COC(=O)c1ccc(NC(=O)C(=O)NCC(c2cccnc2)N2CCN(c3ccccc3)CC2)cc1 (stereo unspecified) | -9.7%
Cc1[nH]c(=O)[nH]c(=O)c1CC(=O)N[C@@H]1COCC[C@@H]1OCc1ccccc1 | 20.1%
CC(=O)N1CC2(CCN(CC3CC3)C2)Cc2ccccc21 (stereo unspecified) | -26.1%[44.1 µM]
CC1(c2ccccc2)N(Cc2cccnc2)C(=O)OC12CCN(C(=O)c1ccc(Oc3ccccc3)cc1)CC2 (stereo unspecified) | 6.31µM*
Cc1ncc2n1C(=O)N(C1CCN(Cc3cccnc3)CC1)C2 | 12.7%[44.1 µM]
SMILES | Pf Dd2 inh
CS(=O)(=O)N1CCCN(Cc2ccccn2)CCNC(=O)CC1c1ccccc1 (stereo unspecified) | -5.1%
Cn1cc(C2CCN(C(=O)c3sc(Cl)c(Cl)c3Cl)CC2)c2ccccc21 | 7.94µM*
O=C(NCc1ccccc1)c1ccc2nc(CCc3ccccc3)oc2c1 | 3.5%
CN(Cc1ccccc1)Cc1cn(C[C@H]2C[C@@H]3CCN2C[C@@H]3C(=O)Nc2ccccc2)nn1 | i
Cc1cc(NC(=O)CCCn2c(C)c3cnn(-c4ccccc4)c(=O)c3c2C)ccc1Br | 11.2µM*
C=CCOC(=O)C1=C(C)N(Cc2ccc(F)c(F)c2)C(=O)CC1c1ccccc1Cl (stereo unspecified) | i
COC[C@@H]1CN(Cc2ccc(OC)cc2)C[C@H]1C(=O)N(C)C | -16.8%
O=C1C[C@@H]2CCN(C(=O)c3ccccc3)C[C@@H]2CCN1CCc1cnc[nH]1 | 6.3%[44.1 µM]
CN1CCC(C)(CNc2ncc(C(C)(C)C(=O)O)c(N3CCOCC3)n2)C1 (stereo unspecified) | -7.3%
Cc1noc(C)c1CN1CCCC(COc2ccccc2C(=O)N2CCC(C)CC2)C1 (stereo unspecified) | -3.4%
O=C(NCc1nnc2ccc(-c3ccccc3)nn12)c1ccc(F)cc1 | i
O=C(C1CCN(S(=O)(=O)c2cccs2)CC1)N1CCN(c2cccc(Cl)c2)CC1 | -14.9%
COc1cccc(N2C(=O)NC(=NC3CCCCC3)C23CCN(Cc2ccccc2)C3)c1 (stereo unspecified) | 40.1%
CCOC(=O)C1CCCN(c2c(C(=O)c3ccc(OCC)cc3)cnc3ccccc23)C1 (stereo unspecified) | i
